Source: PubChem BioAssay
Tau fluor cs: counter-screen for tau fibril formation inhibitors. Potency, µM (titrated, usually from 57.7 µM), for inactives: top-dose activity change, negative = decrease. tau K18 P301L Alexa594 fluorescence, heparin fibrillization. 280,000 compounds, 0.93% hits. AID 1463; also: potency is read from the fitted curve at half-maximal effect; % is scaled to controls: 0 for no effect and ±100 for the full control effect; nearly all actives have a fitted effect of over 55% in size
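Human K18 P301L tau (15 uM unlabeled plus 0.24 uM Alexa 594-labeled, final) in 100 mM sodium acetate pH 7 was mixed with compound and 20 uM heparin and incubated 6 hr at 37 C.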
Tau ThT inhib: blocks human tau fibril formation measured by thioflavin T; P10636; recombinant tau K18 P301L (four-repeat tau fragment), heparin-induced fibrillization, ThT fluorescence; Potency, µM (titrated, usually from 57.4 µM), for the others: top-dose activity, negative = inhibition, actives largely listed as inhibitors; 270,000 compounds, 2.1% hits; AID 1460; also: potency is read from the fitted curve at half-maximal effect; % is scaled to controls: 0 for no effect and ±100 for the full control effect; nearly all actives have a fitted effect of over 55% in size
Target sequence (P10636 561-689 P618L limits assumed): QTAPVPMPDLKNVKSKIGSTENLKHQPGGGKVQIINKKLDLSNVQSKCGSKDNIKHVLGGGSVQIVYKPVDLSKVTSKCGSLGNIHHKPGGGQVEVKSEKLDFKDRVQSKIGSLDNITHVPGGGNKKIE
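K18 P301L tau (15 uM + 0.24 uM Alexa 594-tagged), heparin 20 uM, NaOAc pH 7, 6 h 37 C; ThT 30 uM, 1 h RT, ex 450/em 510 nm.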
LMNA splice mod: changes lamin A minigene splicing in HeLa cells; HeLa LMNA splicing GFP/RFP minigene ratio, 48 h; Potency, µM (top dose mostly 46.1 µM), for inactives: top-dose ratio change, negative = inhibition, actives largely listed as inhibitors; 200,000 compounds, 0.01% hits; AID 1487; active = well fitted inhibition curve with a large enough effect in the signal ratio, with a control signal flat, not every such curve was filed as active; inconclusive = small, poorly fitted or top-dose-only effect, or effect the other way, or a change in a side signal; the % refers to the signal ratio; also: potency is read from the fitted curve at half-maximal effect; % is scaled to controls: 0 for no effect and ±100 for the full control effect
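S3 HeLa stable clones carrying a lamin A-EGFP splicing minigene plus DsRed2 were seeded at 600 cells/well in Opti-MEM with 2% FBS, pin-dosed and incubated 48 h at 37°C. Acumen cytometry (488 nm) gave the GFP/RFP total-intensity ratio.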
Tau fibril FP: blocks human tau fibril formation measured by polarization; 280,000 compounds, 0.39% hits; P10636; K18 P301L tau heparin fibrillization, Alexa594 FP, 6 h; Potency, µM (series often up to 57.7 µM), without a hit: at the top dose activity, negative = inhibition, actives largely listed as inhibitors; also: potency is read from the fitted curve at half-maximal effect; % is scaled to controls: 0 for no effect and ±100 for the full control effect; nearly all actives have a fitted effect of over 55% in size
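Quantitative HTS format: compounds meet 15 uM recombinant K18 P301L tau and Alexa 594-tau tracer in 100 mM sodium acetate pH 7; 20 uM heparin triggers fibrillization at 37 C over 6 hr; FP gives the signal.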
KDM4E inh: JMJD2E (human) inhibition; B2RXH2; 230,000 compounds, 1.6% hits; AID 2147; JMJD2E catalytic domain, FDH-coupled NADH fluorescence (FDH is formaldehyde dehydrogenase); Potency, µM (doses to about 57.1 µM), inactives show at the highest dose activity change, negative = inhibition, usual class: inhibitors; active = well fitted inhibition curve with a large enough effect, not every such curve was filed as active; inconclusive = small, poorly fitted or top-dose-only effect, or another doubt; inactive = no such curve, though single readings can be large or run the other way;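 also: potency is read from the fitted curve at half-maximal effect; 0% = wells with enzyme and -100% = buffer wells without enzyme; nearly all actives have a fitted effect of over 50% in size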
Target sequence (B2RXH2 1-337 limits assumed): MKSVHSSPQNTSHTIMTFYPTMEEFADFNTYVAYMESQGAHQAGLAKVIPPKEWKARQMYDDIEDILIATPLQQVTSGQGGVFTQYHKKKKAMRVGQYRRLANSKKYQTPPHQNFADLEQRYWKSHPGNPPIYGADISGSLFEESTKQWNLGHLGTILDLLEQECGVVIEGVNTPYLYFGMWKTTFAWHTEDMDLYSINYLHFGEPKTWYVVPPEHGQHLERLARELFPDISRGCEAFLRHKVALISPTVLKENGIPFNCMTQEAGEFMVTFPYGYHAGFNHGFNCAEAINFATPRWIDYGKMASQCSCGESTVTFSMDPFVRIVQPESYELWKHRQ
CBFb RUNX1 block: inhibitors of human CBF-beta and RUNX1 interaction; Q01196+Q13951; AlphaScreen CBFb-His/RUNX1-biotin binding, biochemical; Potency, µM (series often up to 59.8 µM), inactives show at the top dose activity, negative = inhibition, most hits filed as inhibitors; 230,000 tested, under 10 active; AID 1477; also: % of control where 0% means no effect
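CBFb-His/RUNX1-biotin, 30 nM each, preincubated 20 min RT; compound 15 min RT; Ni + streptavidin beads 50 ng each, 90 min RT; AlphaScreen read.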
* = called active by the depositor; ? = inconclusive; . = no result shown; [ ] = dose if it differs, or a comment. The list is not random: actives were taken first. Their share in the collection is about 3.2%. Unless noted, calls follow the shape of the dose curve; as a rule, active = well fitted curve in the direction sought with a large enough effect; inconclusive = small, poorly fitted or top-dose-only effect, or another doubt; inactive = no such curve, though single readings can be large; an effect the other way counts as inactive or inconclusive.

SMILES	Tau fluor cs	Tau ThT inhib	LMNA splice mod	Tau fibril FP	KDM4E inh	CBFb RUNX1 block
Cc1ccc(NC(=O)c2sc(-n3nc(C)c(Cc4ccc5c(c4)OCO5)c3C)nc2C)cc1Cl	-18%	3%	27%[46 µM]	?	.	.
COc1cc(NS(=O)(=O)c2ccc3[nH]c4c(c3c2)CCCCCC4)cc(OC)c1	8.9µM*[quencher]	-7%	?	-5%	.	.
N#Cc1ccc(NCCNCC(=O)N2N=CCC2C#N)nc1 (stereo unspecified)	.	.	.	.	.	8%
O=[N+]([O-])c1ccc(/C=N/Nc2ccc3ccccc3c2)o1	3.5µM*[quencher]	3.2µM*	8%	?	-5%	?
C=CCN1c2ccccc2[C@]23C[C@@H](C(=O)OC)N(S(=O)(=O)c4ccc(Br)cc4)C2=NC(C(=O)OC)=C(C(=O)OC)[C@H]13	-4%[11.6 µM]	3%[11.5 µM]	-2%[9.22 µM]	-8%[11.6 µM]	11%[11.4 µM]	5%[13.1 µM]
CC(=O)OCc1cnc(C)c2oc(=O)c(C(=O)Nc3cc(F)ccc3C)cc12	-17%	-13%	.	1%	.	.
Cc1oc(=O)c(NC(=O)c2ccc(Cl)cc2)cc1C(=O)c1ccccc1	-27%	18µM*	?	?	?	-1%
Cn1ccc2c(OCC(=O)Nc3ccc([N+](=O)[O-])cc3)cccc2c1=O	-27%	?	18%[46 µM]	-15%	.	.
COc1ccc(CNC(=O)c2sc(=S)n(-c3ccccc3)c2N)cc1	0%[0.0958 µM]	.	.	4%[0.0958 µM]	?	-11%
CN(N=Nc1ccc([N+](=O)[O-])cc1)c1ccccc1	-24%	?	2%	-4%	7%	-26%
O=C(N/N=C(\CC(=O)c1cccs1)C(F)(F)F)c1ccncc1	?	14µM*	.	8%	?	?
O=S(=O)(NCc1ccc(F)cc1)c1ccc2[nH]c3c(c2c1)CCCCC3	16µM*[quencher]	-1%	?	-5%	.	.
CC(C)C(=O)OCC(=O)Nc1ccc(N=Nc2ccccc2)cc1	?	7.9µM*	?	?	-1%	?
Clc1ccc(-c2csc(-c3cccnc3)n2)s1	-26%	.	.	2%	?	18%
O=[N+]([O-])c1cc(C(F)(F)F)ccc1NCCc1c[nH]c2ccc(O)cc12	28µM*[quencher]	18µM*	?	0%	-2%	-17%
COc1cc(/C=C(\C#N)c2nc3ccc(C)cc3[nH]2)cc([N+](=O)[O-])c1O	8.9µM*[quencher]	2µM*	3%[46 µM]	-1%	0%	?
CCOc1cc(C2NC(=O)c3c(sc4c3CCN(C)C4)N2)ccc1OC(=O)c1ccccc1Cl (stereo unspecified)	-5%	?	.	0%	.	.
CCN(CC)c1cc(C)c2cc(NC(=O)/C=C/c3ccccc3OC(C)C)ccc2n1	7.9µM*[quencher]	?	.	?	.	.
CN1CCc2c(sc3c2C(=O)NC(/C=C\c2ccccc2)N3)C1 (stereo unspecified)	-18%	18µM*	.	-15%	?	-11%
O=C(N/N=C/c1ccncc1)c1cccc(S(=O)(=O)Nc2ccc(Cl)cc2)c1	-5%	3%	.	-19%	3.5µM*	?
CC(=O)Nc1ccc2nc3c(=O)n(C)c(=O)n(C)c3nc2c1	-27%	18µM*	.	?	?	-20%
CCOC(=O)c1sc2cc([N+](=O)[O-])cc(SCCO)c2c1N	-26%	2.2µM*	-13%	4%	-9%	1%
COc1cc([N+](=O)[O-])cc(/C=N/NC(=O)Cn2nc(C)cc2C)c1O	7%	?	.	7%	7.1µM*	?
CCOC(=O)Cn1c(=O)n(-c2ccccc2OC)c2nc(-c3ccc(C(C)C)cc3)nc(C(N)=O)c21	-2%	3%	?	4%	.	.
CCN(CC)c1ccc(/C=C(\C#N)c2ccccn2)cc1	?	?	?	14%	11%	13%
SMILES	Tau fluor cs	Tau ThT inhib	LMNA splice mod	Tau fibril FP	KDM4E inh	CBFb RUNX1 block
COc1ccc(OC)c(/C=N/NC(=O)c2ccc(=O)[nH]n2)c1	7%	-4%	.	-8%	4%	-7%
CC1CCN(c2nc3c(S(=O)(=O)c4ccc(Cl)cc4)nnn3c3ccsc23)CC1	-26%	-9%	.	-8%	.	.
CCN1C(=O)/C(=C/c2ccc(N3CCCC3)cc2)NC1=S	?	11µM*	-11%	?	-2%	?
O=C(COC(=O)c1cnccn1)c1ccc([N+](=O)[O-])cc1	-19%	16µM*	.	?	3%	-4%
COc1ccc(Cn2c(CCC(=O)Nc3cccc(Cl)c3)nc3cccnc32)cc1	-27%	5%	.	?	.	.
Cn1c(NCc2ccccc2O)nc2ccccc21	5%	2%	0%	14%	-10%	-2%
c1cncc(-c2cc(NCc3cccs3)ncn2)c1	.	.	-14%	.	.	.
CCC(=O)Oc1c(Sc2ccc(C)cc2)c(C)nn1-c1ccccc1	-23%	?	.	?	.	.
C=Cc1ccc(CN2C(=O)N(c3cccc(Cl)c3)S(=O)(=O)c3ccccc32)cc1	-18%	8%	-1%[46 µM]	?	.	.
COc1ccc(-c2[nH]ncc2N=Nc2cc(C)cc(C)c2)cc1	?	?	-4%[46 µM]	?	-3%	?
CC(=O)OCCNc1cc(SCc2ccco2)c2nonc2c1[N+](=O)[O-]	7.9µM*[quencher]	7.1µM*	?	?	?	?
CCC(=O)NC1CCc2cccc(OC)c2C1 (stereo unspecified)	-1%	-1%	.	1%	.	?
COc1cc2c(cc1OC)-c1cc3nc4ccccc4nc3n1C(C)(C)C2	?	?	.	?	4.5µM*	.
CCN(CC)CC(=O)Nc1ccc2c(c1)Nc1ccccc1CC2	16µM*[quencher]	?	?	4%	-8%	-15%
COc1cc(NC(=O)c2sc3nc4n(c(=O)c3c2C)CCCCC4)cc(OC)c1OC	-4%	11%	22%[46 µM]	-6%	.	.
CCOC(=O)c1ccc(NC(=O)C(Cc2ccccc2)N2Cc3ccccc3C2=O)cc1 (stereo unspecified)	-11%	1%	-2%[46 µM]	-3%	.	.
